Source: PubChem BioAssay
This excerpt belongs to a sample that is enriched for hits.
KDM5B inh = inhibitors of human KDM5B histone demethylase | AID 1347165 | Potency, µM (doses to about 57.7 µM), hits mostly inhibitors | KDM5B demethylase, FDH-coupled NADH fluorescence (FDH is formaldehyde dehydrogenase) | 220,000 compounds, 2.6% hits | Q9UGL1; active = well fitted inhibition curve with a large enough effect; also: 0% is about no effect; nearly all actives have a fitted effect of over 70% in size
Target sequence (Q9UGL1 whole entry, looked up): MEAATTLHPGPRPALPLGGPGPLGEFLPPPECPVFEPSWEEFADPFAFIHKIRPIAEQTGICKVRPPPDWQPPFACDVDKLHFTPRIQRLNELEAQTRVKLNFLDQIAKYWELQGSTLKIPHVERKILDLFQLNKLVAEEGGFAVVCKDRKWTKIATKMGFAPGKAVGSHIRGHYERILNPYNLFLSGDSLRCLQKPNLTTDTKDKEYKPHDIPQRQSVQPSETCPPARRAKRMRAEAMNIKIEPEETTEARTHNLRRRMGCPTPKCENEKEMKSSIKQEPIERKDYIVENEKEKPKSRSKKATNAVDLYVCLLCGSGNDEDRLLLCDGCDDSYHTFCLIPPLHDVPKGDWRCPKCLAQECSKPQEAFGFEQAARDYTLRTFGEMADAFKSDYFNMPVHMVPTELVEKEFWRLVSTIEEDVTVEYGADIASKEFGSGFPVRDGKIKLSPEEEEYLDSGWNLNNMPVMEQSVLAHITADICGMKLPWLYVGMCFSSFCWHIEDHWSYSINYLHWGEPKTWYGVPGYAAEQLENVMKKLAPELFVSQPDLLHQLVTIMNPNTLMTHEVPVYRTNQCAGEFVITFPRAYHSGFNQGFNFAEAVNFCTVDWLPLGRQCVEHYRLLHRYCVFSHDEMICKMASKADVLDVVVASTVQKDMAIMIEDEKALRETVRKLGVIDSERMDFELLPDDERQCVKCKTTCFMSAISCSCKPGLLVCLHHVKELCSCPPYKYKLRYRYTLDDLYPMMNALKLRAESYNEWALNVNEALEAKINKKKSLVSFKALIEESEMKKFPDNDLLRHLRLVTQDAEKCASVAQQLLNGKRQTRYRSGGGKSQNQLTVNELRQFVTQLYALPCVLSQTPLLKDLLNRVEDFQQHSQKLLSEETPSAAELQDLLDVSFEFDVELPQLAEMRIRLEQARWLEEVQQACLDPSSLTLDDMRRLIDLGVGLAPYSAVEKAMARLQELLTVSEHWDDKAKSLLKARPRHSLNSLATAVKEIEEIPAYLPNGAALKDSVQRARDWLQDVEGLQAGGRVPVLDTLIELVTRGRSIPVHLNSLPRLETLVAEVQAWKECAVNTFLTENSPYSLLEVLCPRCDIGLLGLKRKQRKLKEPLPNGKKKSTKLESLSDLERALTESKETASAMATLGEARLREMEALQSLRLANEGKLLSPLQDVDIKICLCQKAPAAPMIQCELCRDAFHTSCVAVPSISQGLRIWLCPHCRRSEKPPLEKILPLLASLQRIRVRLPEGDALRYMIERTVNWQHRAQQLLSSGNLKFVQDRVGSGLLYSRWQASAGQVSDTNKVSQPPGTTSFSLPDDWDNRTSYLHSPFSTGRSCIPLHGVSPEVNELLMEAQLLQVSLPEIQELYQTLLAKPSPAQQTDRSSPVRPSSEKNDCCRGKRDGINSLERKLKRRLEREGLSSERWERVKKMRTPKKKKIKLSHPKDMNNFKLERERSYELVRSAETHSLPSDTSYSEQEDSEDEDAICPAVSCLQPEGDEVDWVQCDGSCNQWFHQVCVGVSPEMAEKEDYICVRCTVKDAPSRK
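Inhibition is measured as reduced NADH fluorescence generation from FDH coupling to formaldehyde release. Truncated KDM5BΔAP at 200 nM final acts on H3K4me3 peptide (12.5 µM in substrate mix) in pH 7.5 HEPES buffer with Tween-20, 30 min, room temperature.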
* marks the source's active call; other numbers are inactive results; i = inactive. Potency is read from the fitted curve at half-maximal effect.

SMILES	KDM5B inh
O=C(Cc1ccc(Cl)c(Cl)c1)NCc1cccs1	i
Cc1ccc(S(=O)(=O)N2CCCC(CNC(=O)c3cccs3)C2)cc1 (stereo unspecified)	i
O=C(c1ccco1)N1CCC(N2CCCC(C(=O)N3CCCC3)C2)CC1 (stereo unspecified)	i
CC(C)(CC(=O)O)CC(=O)N[C@H]1C[C@H]2C(=O)Nc3ccc(/C=C/c4ccccc4)cc3C(=O)N2C1	28µM*
c1ccc(N2CCSC2c2cccs2)cc1 (stereo unspecified)	i
NC(Cc1ccccc1)C(=O)N1CCN(c2ccccn2)CC1 (stereo unspecified)	22µM*
CC(C)c1nccn1CCCNC(=O)c1ccc(NC2CCC(O)CC2)nc1 (stereo unspecified)	28µM*
Cc1ccc(NC(=O)CCNc2cnc3cnccn23)cc1F	22µM*
O=C(NCC12CC3CC(CC(C3)C1)C2)c1ccc(Cl)c([N+](=O)[O-])c1	i
O=C(CCC1CCN(S(=O)(=O)c2cccc(F)c2)CC1)NCCN1CCOCC1	i
Cn1c(=O)[nH]c(=O)c2c1nc(N1CCN(C/C=C/c3ccccc3)CC1)n2Cc1cccc(Cl)c1	i
Cc1ccc2ncn(Cc3coc(-c4cccs4)n3)c(=O)c2c1	i
COc1ccc(CNC(=O)CCc2cccnc2)cc1OC	i
Cc1cccc(CSCC(=O)O)c1	i
Cc1cc(CN2C[C@@H](CO)[C@H](NC(=O)c3ccccc3)C2)n(C)n1	i
Cc1ccc(CNC(=O)c2cc(-c3ccc(Cl)cc3)on2)cc1	i
CCOCCOC(=O)COc1ccc2c(=O)c(Oc3ccc(OC)cc3)c(C(F)(F)F)oc2c1	i
COCCNC(=O)c1ccc2c(c1)N(C)C(CC(=O)Nc1ccc(N)nc1)CO2 (stereo unspecified)	22µM*
Cc1ccc(CNc2ccc(-c3nc(-c4cccnc4)no3)cc2[N+](=O)[O-])cc1	i
CCn1nc(C(=O)OCC(=O)Nc2c(Cl)cc(Cl)cc2Cl)c2ccccc2c1=O	i
CCOc1nc2ccccc2nc1N1CCC(C(=O)Nc2ccc(Cl)cc2C)CC1	i
COc1ccccc1-c1cc(NC(=O)COc2ccc(C)c(C)c2)n(-c2ccccc2)n1	i
COc1ccc2nc3n(c2c1)[C@@H](CNCc1ccc(C#N)cc1)COC3	28µM*
O=C1NCc2ccccc2CC12CCN(Cc1ccc(F)cc1O)CC2	i
O=C(Nc1ccc(C(=O)N2CCCCC2)cc1)Nc1cccc(Cl)c1	i
SMILES	KDM5B inh
O=C(NC(Cc1ccccc1)C(=O)N1CCN(c2ncccn2)CC1)c1cccs1 (stereo unspecified)	i
CC(=O)N1Cc2ccccc2OC2(CCN(C(=O)c3ccc4[nH]ccc4c3)CC2)C1	i
Cc1cccc(-c2noc(CCCC(=O)N3CCC4(CC(=O)NC4=O)C3)n2)c1 (stereo unspecified)	i
Cc1ccc(F)cc1NC(=O)CC(C)(C(=O)O)c1ccccc1 (stereo unspecified)	i
Cc1c(-c2ccccc2)nn2c1NC(=O)CC2C(=O)Nc1ccc2c(c1)OCO2 (stereo unspecified)	i
Cc1cc(C)c(C(=O)OCC(=O)N2CCN(S(=O)(=O)c3ccc4ccccc4c3)CC2)c(C)c1	i
Cc1ccc(CN2CCC(Oc3ccc4ccccc4c3)(C(=O)O)CC2)o1	i
O=C(NC1CCCCC1)N1CCCC(c2nn[nH]n2)C1 (stereo unspecified)	i
CCOC(=O)c1cnc2ccc(C(=O)OC)cc2c1Nc1cc(C)ccc1OC	i
Cc1ccc(-n2cc(CN3CCCCC3C(N)=O)c(-c3cccc(C)c3)n2)cc1 (stereo unspecified)	i
Fc1ccc(-c2nc(-c3ccc(Br)o3)no2)cc1	i
COCCN1CC(CO)C2(CCN(C(=O)Cc3cccnc3)CC2)C1 (stereo unspecified)	i
O=C(c1cc(C2CC2)nc2c1c(C1CCCN1)nn2-c1ccccc1)N1CCC(F)CC1 (stereo unspecified)	i
COc1ccc(OC)c(C2CC(=O)N(c3sc4c(c3C#N)CCCCC4)C3=C2C(=O)CCC3)c1 (stereo unspecified)	i
Cc1ccc(C(=O)N2CCC3(CC2)N=C(c2cccc(Br)c2)NO3)cc1	32µM*
CONC(=O)CC(c1ccccc1)c1ccccc1	i
Cc1ccc(S(=O)(=O)CCc2ccccc2Cl)cc1C	i
COCCNC(=O)CCCN1C(=O)COc2ccc(C(=O)COc3ccccc3OC)cc21	i
CCOC(=O)COc1ccc2c(=O)c(Oc3ccc(C(=O)OCC)cc3)c(C)oc2c1	i
COc1ccc2c(c1)C(C[C@H]1CN(C(=O)C3CC3)CC[C@H]1CC(=O)O)=NCC2	40µM*
CC(SCc1cccc(Cl)c1)C(=O)NC(N)=O (stereo unspecified)	i
Cc1ccc(N=C/C(C(=O)C(F)(F)F)=C(\O)c2cccs2)cc1C	i
CCn1nc(C(=O)Nc2ccc(OC)c(OC(F)F)c2)c2ccccc2c1=O	i
Cc1ccc(OCC(=O)NCC2Cn3cccc3C(=O)N2C)cc1 (stereo unspecified)	i
Cn1cc(-c2cccc(COc3ccc4c(cnn4CC[S+](C)(=O)[O-])c3)c2)cn1	i
SMILES	KDM5B inh
Cc1ccc(C(=O)N2CCC(c3nc4cc(C(F)(F)F)ccc4s3)CC2)cn1	i
O=C(NCc1ccccc1)c1noc(-c2ccc3c(c2)OCO3)n1	i
Cc1cccc(C)c1-c1nc(C(=O)NCCc2ccc(Cl)cc2)n2ccccc12	14µM*
O=C(NCc1cccc(F)c1)C1CCCN(C(=O)N2CCOc3ccccc32)C1 (stereo unspecified)	i
CCn1cnnc1CC1CCN(C(=O)c2cnn3c(C)c(Cc4ccccc4Cl)c(C)nc23)CC1	28µM*
COc1ccc(-c2onc(C)c2C(=O)NCCCCc2ccccc2)cc1	i
COc1ccc(CC(=O)N2CCCN(c3cc(-c4ccccc4)[nH]n3)CC2)cc1	22µM*
COc1ccc(-c2csc(CCn3nc(C)c4c(C(F)(F)F)cc(=O)[nH]c43)n2)cc1	i
O=C(Cc1ccsc1)NCc1nnc2ccc(-c3ccc(Cl)cc3)nn12	25µM*
CN(CC(=O)Nc1ccc(Cl)cc1C(F)(F)F)C1CCCc2ccccc21 (stereo unspecified)	i
CC(C)C(=O)Nc1cc2c(cc1Sc1ccccc1Cl)n(C)c(=O)n2C	i
Cc1ccc(-c2noc(CN3CCCC3c3cccn3C)n2)cc1 (stereo unspecified)	i
C#CCNC(=O)CN(Cc1cccs1)C1CC1	i
CCc1ccc(NC(=O)CSc2cn(CC(=O)N3CCCC3)c3ccccc23)cc1	i
COc1ccc(NC(=O)N2Cc3[nH]cnc3C[C@H]2c2nc(-c3ccncc3)no2)cc1	i
Cc1cc(C(=O)NC2CCS(=O)(=O)C2)c2ccc(F)cc2n1 (stereo unspecified)	i
O=C(COCC(=O)Nc1ccc(Oc2ccccc2)cc1)Nc1ccccc1	i
O=C1N[C@H](CC(=O)N2CCN(c3ccc(F)cc3)CC2)C(=O)Nc2ccccc21	i
CN1C[C@@H](NC(=O)Nc2ccc(C(F)(F)F)cc2)C[C@H]1c1nc(-c2ccc(Cl)cc2)no1	i
CN(C)c1nc2c(c(=O)[nH]1)CCN(Cc1cc(Cl)ccc1F)CC2	i
O=C(NCC(c1ccccc1)c1c[nH]c2ccccc12)c1ccc[n+]([O-])c1 (stereo unspecified)	i
O=C1CCN(C2CCN(Cc3ccccc3)CC2)CCCC(C(=O)NCc2ccccc2)CCN1 (stereo unspecified)	i
Cn1nc(C(=O)Nc2ccccc2Br)c2ccccc2c1=O	i
Cc1ccc(-c2cc(C(=O)NCCC(c3ccccc3)c3ccccc3)c3ccccc3n2)cc1	i
